Screens as filed in PubChem BioAssay.
D3 ag – D3 dopamine receptor (human) agonism. 410,000 tested, 0.58% active. max activation, %. D3R DiscoveRx beta-arrestin cells, luminescence, 90 min. P35462; in the data active means max activation above about 30%; further: 0% is about no effect
Target sequence (P35462 whole entry, looked up): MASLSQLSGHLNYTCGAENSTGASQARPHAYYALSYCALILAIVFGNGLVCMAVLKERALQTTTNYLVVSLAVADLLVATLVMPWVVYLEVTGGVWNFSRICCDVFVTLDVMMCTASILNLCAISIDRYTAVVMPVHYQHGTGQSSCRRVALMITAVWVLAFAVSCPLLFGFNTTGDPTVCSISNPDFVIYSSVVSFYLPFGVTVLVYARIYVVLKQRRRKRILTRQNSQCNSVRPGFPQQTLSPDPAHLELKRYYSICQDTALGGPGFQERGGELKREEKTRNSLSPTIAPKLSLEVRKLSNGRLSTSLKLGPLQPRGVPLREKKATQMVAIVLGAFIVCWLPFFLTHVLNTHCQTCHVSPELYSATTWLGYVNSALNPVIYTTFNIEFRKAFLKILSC
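Cells at 1500/well, incubated overnight, then treated with pinned compounds (dopamine as control) for 90 min at 37 degrees C. DiscoveRx reagent added for 30 - 60 minutes at room temperature; luminescence read.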
KB-3-1 tox – kills parental KB-3-1 adenocarcinoma cells | KB-3-1 viability, CellTiter-Glo ATP luminescence, 72 h | Potency, µM (titrated, usually from 46.1 µM), actives largely listed as cytotoxic | 400,000 tested, 1.4% active | AID 1347075; further: potency means the concentration at half of the fitted maximal effect; on the % scale 0 is the no-effect control and ±100 the full control effect; nearly all actives have a fitted effect of over 60% in size
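Screening of KB-3-1 cells (DMEM, 10% FBS, phenol-red free) ran from lowest to highest compound concentration; after 72 h at 37 °C viability was read luminescently and curves fitted.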
SW480 rerep – inducers of DNA re-replication in SW480 colon cancer cells; AID 624297; Potency, µM (series often up to 46.1 µM), without a hit: at the highest dose re-replication activation, usual class: activators; SW480 DNA re-replication, Hoechst DNA content imaging, 48 h; 340,000 tested, 1.8% active; further: potency means the concentration at half of the fitted maximal effect; % of control where 0% means no effect; nearly all actives have a fitted effect of over 55% in size
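250 cells/well; 23 nL cpd via pin tool; 48 hr, 37 C, 5% CO2; Hoechst 40 min; imager read of total nuclear intensity, ex 405/em 500-530 nm.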
D3 antag – blocks the human D3 dopamine receptor; D3R cells, DiscoveRx beta-arrestin luminescence, antagonist mode; hits give low values; max response, negative = inhibition, %; 360,000 tested, 2.5% active; P35462; in the data active means max response below about -50%; inconclusive means no clear call, values can overlap the other calls; further: on the % scale 0 is the no-effect control and ±100 the full control effect
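Cells plated overnight at 1500 cells/well, then exposed to library compounds with dopamine controls for 90 minutes at 37 degrees C. DiscoveRx reagent added for 30–60 minutes at room temperature; luminescence read, quantitative HTS format.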
KB-V1 MDR tox – kills drug-selected multidrug resistant KB-V1 cells; KB-V1 MDR cells viability, CellTiter-Glo, 72 h; Potency, µM (titrated, usually from 46.1 µM), most hits filed as cytotoxic; 400,000 tested, 3.4% active; further: potency means the concentration at half of the fitted maximal effect; on the % scale 0 is the no-effect control and ±100 the full control effect; nearly all actives have a fitted effect of over 60% in size
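KB-V1 MDR subline cells in DMEM (phenol-red free, 10% FBS) exposed to compounds in qHTS concentration series for 72 h at 37 degrees C. Viability read by CellTiter-Glo luminescence; concentration-effect curves fitted after normalization and correction.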
MCF10A rereplic – inducers of DNA re-replication in MCF 10A breast cells | MCF 10A DNA re-replication, Hoechst nuclear intensity, 48 h | Potency, µM (titrated, usually from 46.1 µM), for inactives: at the highest dose activity, positive = re-replication, most hits filed as activators | 350,000 tested, 2.9% active; further: potency means the concentration at half of the fitted maximal effect; % of control where 0% means no effect; nearly all actives have a fitted effect of over 50% in size
* hit, by the source's call; i = inactive; ? = inconclusive; · = not tested or not shown; ! = not confirmed by another sample; [ ] = another dose, or the depositor's remark. Hits are enriched below; roughly 8.9% of the tested compounds scored in any of these assays. Unless noted, the call rests on the fitted dose curve; in most records, active means well fitted curve in the direction sought with a large enough effect; inconclusive means small, poorly fitted or top-dose-only effect, or another doubt; inactive means no such curve, though single readings can be large; an effect the other way counts as inactive or inconclusive.

SMILES | D3 ag | KB-3-1 tox | SW480 rerep | D3 antag | KB-V1 MDR tox | MCF10A rereplic
CCN1CCN(S(=O)(=O)c2ccc(Cl)c(C(=O)Nc3ccccc3N3CCCC3)c2)CC1 | -17 | i | 6.5µM* | -19 | i | ?
NNc1nc(-c2ccccc2Cl)nc2sc3c(c12)CCCC3 | -10 | ? | ? | -15 | 4.6µM* | 16%
CCOc1ccc(N(CC(=O)Nc2cc(Cl)ccc2C)S(C)(=O)=O)cc1 | 0 | i | 18µM* | -9 | i | ?
c1c2c(cc3sc(N4CCCCC4)nc13)OCO2 | 6 | 9.2µM* | -2% | -16 | ? | 9%
Cc1sc2ncnc(SCC(=O)NNC(=O)COc3cccc4ccccc34)c2c1C | 6 | ? | ? | 17 | ? | 23µM*
O=C(NCCCCc1ccccc1)C1CC(c2ccc(C(F)(F)F)cc2)=NO1 (configuration not stated) | 58* | i | 7% | 53 | i | 23%
COc1ccc(-c2cc(C(F)(F)F)nc(NCc3ccco3)n2)cc1OC | 4 | i | 4% | 25 | 2.3µM* | 13%
COc1ccc(CSc2nc(C)cc(=O)[nH]2)cc1Br | -11 | i | -9% | -84* | 18µM* | 4%
O=S(=O)(c1cc(F)ccc1F)N1CCN(c2ncnc3ccccc23)CC1 | -5 | 5.2µM* | 18µM* | 40 | 9.2µM* | 5.8µM*
O=C(Nc1cnccn1)Nc1ccccc1Cl | 3 | ? | 10% | 7 | 9.2µM* | -2%
CS(=O)(=O)c1ccc(NC(=O)COc2ccccc2C(=O)Nc2ccccc2)cc1 | · | i | · | · | i | ·
Cc1ccc(/C=N/NC(=O)c2cc(C)oc2C)cc1 | -10 | ? | 4.6µM* | -27 | ? | ?
CCc1nc2ccc(C(=O)N3CCN(C(=O)c4ccco4)CC3)cn2c1N(C)Cc1cccs1 | 2 | i | · | 72 | i | ·
O=C(Nc1cccc(Cl)c1Cl)c1cc(S(=O)(=O)NCc2ccc3c(c2)OCO3)ccc1F | 6 | i | · | · | i | ·
O=C(Oc1ccc(F)cc1C(=O)/C=C/c1cccs1)c1cccc([N+](=O)[O-])c1 | 1 | i | 13µM* | ? | i | ?
Cc1nn(C)c(C)c1S(=O)(=O)N1CCCC(C(=O)N2CCN(c3ccc(Cl)cc3)CC2)C1 (configuration not stated) | 0 | 18µM* | -5% | -20 | i | 0%
Cc1cc(C(=O)N/N=C/c2ccc3c(c2)OCO3)c2ccccc2n1 | 0 | 2.6µM* | 10µM* | -20 | ? | ?
O=C(NCc1ccccc1)c1ccc(NC(=O)c2nsc3ccccc23)cc1 | 4 | i | · | · | i | ·
NC(CO)c1csc(Nc2ccc(C(F)(F)F)cn2)n1 (configuration not stated) | 8 | i | · | 0 | i | ·
COc1ccc(-c2nc(C#N)c(N3CCCCCC3)o2)cc1OC | 15 | i | 4% | 6 | 8.2µM* | ?
CCCOc1ccc(Cn2c(=O)oc3ccc(C)cc32)cc1OC | -3 | i | -2% | -6 | 12µM* | -4%
COc1ccc(N2CC(c3nc(-c4ccccc4C)no3)CC2=O)cc1Cl (configuration not stated) | 0 | i | · | · | i | ·
Cc1cc(C(=O)N/N=C/c2ccncc2)c(C)o1 | 12 | i | -5%[9.22 µM] | 15 | i | 0%
COc1ccc(OC)c(NC(=O)c2cc(C3CC3)nc3c2c(C)nn3-c2ccc(C)cc2)c1 | 4 | i | · | · | i | ·
CCCN(C(=O)c1cc2c(s1)-c1ccccc1SC2)c1ccccc1F | -5 | · | · | · | · | ·
SMILES | D3 ag | KB-3-1 tox | SW480 rerep | D3 antag | KB-V1 MDR tox | MCF10A rereplic
CCN(CC)c1ccc(C=Nc2cc(C)ccc2C)c(O)c1 | -7 | ? | ? | 7 | 23µM* | 2%
CCN(CC)C(=O)CSc1nc(N)c2c3c(sc2n1)CC(C)CC3 (configuration not stated) | 0 | i | 1% | 15 | ? | ?
O=S(=O)(c1ccc(F)cc1)N1CCCC(c2nc(-c3ccc(F)cc3)no2)C1 (configuration not stated) | 14 | i | -2% | -8 | i | ?
CSc1nsc2nc(=O)c(/C=C3\C(C)=Nc4ccc(C)cc43)c(N)n12 | -12 | ? | ? | -25 | i | 9.2µM*
Nc1ccc(S(=O)(=O)NCc2ccccc2)cc1 | -10 | · | -4% | · | · | 3%
Cc1ccc(NC(=O)Cn2c(=O)n(CC3CCC(C(=O)NC(C)C)CC3)c(=O)c3sccc32)cc1 (configuration not stated) | 8 | i | · | · | i | ·
CCCCOc1ccc(C)cc1CN(CCO)CCO | -10 | i | 5% | -15 | i | -1%
Nc1nc(CSC(=S)N2CCOCC2)nc(Nc2ccc(F)cc2)n1 | 3 | i | -37% | 19 | 16µM* | 1%
Cc1cc(=O)c2cc(Br)ccc2[nH]1 | -3 | i | 0% | 15 | 16µM* | 4%
Cc1ccc[n+](/C(C(=S)NCc2ccco2)=C(/[O-])c2ccccc2Cl)c1 | 1 | ? | 4% | 20 | i | 17%
Cn1c(CCNC(=O)c2ccccc2)nc2cc(NC(=O)c3ccco3)ccc21 | -15 | ? | -1% | ? | 16µM* | 10%
Cc1ccc(S(=O)(=O)NCc2ccc(C(=O)N3CCN(Cc4ccccc4)CC3)cc2)cc1 | -4 | 23µM* | -3% | -22 | ? | 14%
CCOc1ccccc1CNC(=O)CN1C(=O)c2cccnc2Oc2ccc(C)cc21 | -9 | i | · | · | i | ·
COc1ccc(C2/C(=C(/O)c3ccccc3)C(=O)C(=O)N2c2ccccn2)c(OC)c1 (configuration not stated) | -1 | i | -12% | -15 | i | -1%
Cc1ccccc1C(=NCCCN(C)C)c1ccccc1C | -9 | i | -4% | -75* | i | 3%
COc1ccc(OC)c(C2CC(=O)c3c([nH]c(C(=O)OCc4ccc(C)cc4)c3C)C2)c1 (configuration not stated) | -13 | · | · | · | · | ·
CCOC(=O)Cn1c(=O)n(-c2ccc(Cl)cc2)c2nc(-c3ccc(Cl)cc3)nc(C(N)=O)c21 | -8 | i | · | · | i | ·
CCc1ccc(Nc2cc(=O)n(C3CCCCC3)c(=O)[nH]2)cc1 | -1 | ? | ? | ? | ? | 19%
CC(NC(=O)c1ccc(NC(=O)c2nsc3ccccc23)cc1)c1ccccc1 (configuration not stated) | 0 | i | · | · | i | ·
Cc1ccc(NC(=O)COC(=O)c2cccc3c2C(=O)c2ccccc2C3=O)c(C)c1 | 22 | i | ? | 53 | ? | ?
CCCCCCCCCCCCCCCC[n+]1ccc(C)cc1 | · | 1.6µM* | · | · | ? | ·
